Compound activity: PubChem, National Center for Advancing Translational Sciences (NCATS)
Tau fibril ThT: qHTS for Inhibitors of Tau Fibril Formation, Thioflavin T Binding | Microtubule-associated protein tau (Homo sapiens), P10636 | recombinant tau K18 P301L, heparin-induced fibrillization, ThT fluorescence | Potency, µM (highest dose often 57.4 µM), hits mostly inhibitors | 270,000 compounds, 2.1% hits | AID 1460, 2008; note: nearly all actives have a fitted effect of over 55% in size
Target sequence (P10636 561-689 P618L limits assumed): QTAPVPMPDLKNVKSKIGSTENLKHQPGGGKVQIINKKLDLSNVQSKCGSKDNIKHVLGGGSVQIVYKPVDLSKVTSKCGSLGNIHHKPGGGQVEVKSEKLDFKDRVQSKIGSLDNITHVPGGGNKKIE
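Recombinant human tau K18 fragment […] carrying P301L, 15 uM unlabeled plus 0.24 uM Alexa 594-labeled, was fibrillized with 20 uM heparin in 100 mM sodium acetate pH 7 for 6 hr at 37 C; 30 uM ThT fluorescence read after 1 hr.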
Tau FP inhib: qHTS for Inhibitors of Tau Fibril Formation, Fluorescence Polarization. K18 P301L tau heparin fibrillization, Alexa594 FP, 6 h. Potency, µM (series often up to 57.7 µM), actives largely listed as inhibitors. 280,000 compounds, 0.39% hits. AID 1468, 2008; note: nearly all actives have a fitted effect of over 55% in size
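K18 P301L tau (15 uM unlabeled/0.24 uM Alexa 594-labeled, final) + compound + heparin 20 uM final; 100 mM NaOAc pH 7; 6 hr 37 C; ThT 30 uM final added, 1 hr RT; FP ex 555/em 632 nm.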
Sfp PPTase inh: qHTS Assay for Inhibitors of Bacillus subtilis Sfp phosphopantetheinyl transferase (PPTase); 4'-phosphopantetheinyl transferase ffp (Bacillus subtilis), Q9F4F7; Biochemical Sfp PPTase activity, qHTS; Potency, µM, most hits filed as inhibitors; 310,000 compounds, 3.5% hits; AID 1490, 2009;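 note: the enzyme is Sfp with the accession as filed and its product quenches rhodamine fluorescence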
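Sfp 15 nM + cpd, 15 min RT; start w/ rhodamine-CoA 5 uM, BHQ-2-YbbR 12.5 uM (final); 50 mM Hepes pH 7.6, 10 mM MgCl2, 0.01% NP-40, 0.01% BSA; read 525/598 nm at 0 and 30 min.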
FBPA coupling cs: qHTS Assay for Inhibitors of Fructose-1,6-bisphosphate Aldolase from Giardia Lamblia: Coupling assay counterscreen; coupling enzyme system counterscreen, AmpLite Red fluorescence; activity change, negative = inhibition, % at 58.2 µM, hits read low; 290,000 compounds, 0.67% hits; in the data active = activity change below about -30%
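Activity here indicates interference with the coupling reaction, not aldolase inhibition. Compounds at 57.5 uM final met coupling enzymes for 10 min at RT; substrate and AmpLite Red detection followed, with a 525/598 nm fluorescence read after 20 min.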
Tau fluor cs: Counterscreen qHTS for Inhibitors of Tau Fibril Formation, Fluorescence Polarization. tau K18 P301L Alexa594 fluorescence, heparin fibrillization. Potency, µM (highest dose often 57.7 µM). 280,000 compounds, 0.93% hits; note: nearly all actives have a fitted effect of over 55% in size
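Human tau K18 P301L (15 uM unlabeled, 0.24 uM Alexa 594-labeled) in 100 mM sodium acetate pH 7 with 20 uM heparin, 6 hr at 37 C. ThT 30 uM added, 1 hr ambient; Alexa 594 FP and total fluorescence read at 555/632 nm.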
G9a block: qHTS Assay for Inhibitors of Histone Lysine Methyltransferase G9a; Histone-lysine N-methyltransferase EHMT2 (Homo sapiens), Q96KQ7; G9a H3K9 monomethylation, AlphaScreen, 2 h; Potency, µM (doses to about 102 µM), actives largely listed as inhibitors; 350,000 compounds, 8.8% hits; AID 504332, 2011; note: nearly all actives have a fitted effect of over 75% in size
Target sequence (Q96KQ7 913-1193 limits assumed): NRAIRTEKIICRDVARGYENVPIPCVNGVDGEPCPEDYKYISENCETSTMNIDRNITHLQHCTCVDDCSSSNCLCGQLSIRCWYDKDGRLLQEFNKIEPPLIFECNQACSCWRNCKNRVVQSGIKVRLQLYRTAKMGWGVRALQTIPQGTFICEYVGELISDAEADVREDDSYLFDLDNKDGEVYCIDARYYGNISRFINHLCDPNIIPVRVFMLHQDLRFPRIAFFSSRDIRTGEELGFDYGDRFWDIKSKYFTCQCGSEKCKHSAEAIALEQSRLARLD
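Readings reflect AlphaScreen signal from monomethyl-H3K9 antibody detection. HMT at 20 nM; substrate b-H3K9 500 nM; cofactor SAM 20 uM; 2 h RT reaction; compounds tested as titrations in qHTS with 15 min preincubation.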
Each line names hits and unclear results; the compound was inactive in the other large screens; ! = not active in a repeat; [ ] = dose if it differs, or a comment. This is a sample that favours compounds with a hit; in the whole collection about 11% have one here. Unless noted, calls come from the whole dose curve; as a rule, active = well fitted curve in the direction sought with a large enough effect; inconclusive = small, poorly fitted or top-dose-only effect, or another doubt; inactive = no such curve, though single readings can be large; an effect the other way counts as inactive or inconclusive.

Cc1ccc(C(=O)N/N=C/c2ccc(-c3cccc(Cl)c3)o2)cn1	Tau fluor cs inconclusive
Cc1cccc(C)c1NC(=O)c1sc(-n2nc(C)c(Cc3ccc4c(c3)OCO4)c2C)nc1C	none (no result: Sfp PPTase inh, FBPA coupling cs)
CCOC(=O)c1c(-c2cccs2)csc1NC(=O)CC(C)C	none
COCCCNCCCCOc1cccc(Br)c1	G9a block 28µM
CCc1cnc2c(c1SCC(=O)Nc1ccc(OC)c(OC)c1)c(=O)n(C)c(=O)n2C	none (no result: Sfp PPTase inh, FBPA coupling cs)
CC(CCN1CCN(c2ccc(F)cc2)CC1)c1ccccc1 (centres undefined)	none (no result: Tau fibril ThT, Tau FP inhib, Tau fluor cs, G9a block)
CCC12CCCN3CCc4c(n(c5ccccc45)C(O)(C(=O)OC)C1)C32 (centres undefined)	Tau fibril ThT 18µM, Tau FP inhib inconclusive, Tau fluor cs inconclusive, G9a block 50µM
O=C(O)c1ccc2c(=O)n3c(nc2c1)/C(=C/c1ccccc1OC(F)F)CC3	none (no result: Tau fibril ThT, Tau FP inhib, Tau fluor cs)
O=C(CCNNC(=O)c1ccncc1)NCc1ccccc1	G9a block 10µM!
O=C(NCCNC(=O)c1ccccc1)c1ccccc1	Sfp PPTase inh inconclusive (no result: Tau fibril ThT, G9a block)
CC(=O)NC1C(=O)N(CCN2CCOCC2)c2ccc(Br)cc21 (centres undefined)	Sfp PPTase inh inconclusive, G9a block 3.2µM (no result: Tau fibril ThT, Tau FP inhib, Tau fluor cs)
S=P(N1CC1)(N1CC1)N1CC1	G9a block 7.94µM!
CCCSc1nc2c(c(=O)[nH]c(=O)n2C)n1CC(O)COc1ccccc1 (centres undefined)	G9a block 50µM
Cc1ccc(S(=O)(=O)N2CCN(C3CCN(Cc4ccccc4)CC3)CC2)cc1	none
CCCCC1=CC2=CC(=O)C(C)(OC(=O)CCC(=O)OC)C(=O)C2=CO1 (centres undefined)	none (no result: G9a block)
COc1cccc(CN2CCNC(=O)C2CC(=O)NC2Cc3ccccc3C2)c1 (centres undefined)	G9a block 45µM
O=C(Nc1c2c(nn1-c1ccc(Cl)cc1)CS(=O)(=O)C2)c1cccc(F)c1	none (no result: Sfp PPTase inh, FBPA coupling cs)
O=C(NNC(=S)NC(=O)c1ccccc1[N+](=O)[O-])c1ccccc1[N+](=O)[O-]	G9a block inconclusive
Cc1ccc(S(=O)(=O)NCCc2nnc3ccc(SCC(=O)Nc4ccc(OC(F)(F)F)cc4)nn23)cc1	none (no result: Sfp PPTase inh, FBPA coupling cs)
O=C(CCc1c[nH]c2ccccc12)NCc1ccc2c(c1)OCO2	G9a block 56µM
O=C(CSc1nc2cc(Cl)ccc2s1)N1CCN(C(=O)c2ccco2)CC1	G9a block 44.7µM
O=C(NNC(=S)NC(=O)c1ccccc1[N+](=O)[O-])c1ccc(Cl)cc1Cl	G9a block 18µM
COc1ccc(N2CCN(C(=O)CCC(=O)N3CCOc4ccc(Cl)cc43)CC2)cc1	G9a block inconclusive (no result: Tau fibril ThT, Tau FP inhib, Tau fluor cs)
O=C(NCCOc1ccccc1)O[C@@H]1C(=O)c2cc(Br)ccc2O[C@H]1c1ccc2c(c1)OCO2	Tau FP inhib inconclusive, Tau fluor cs inconclusive (no result: G9a block)
COc1ccc(N2CCN(C(=O)c3ccc(-c4nc(COc5ccccc5)c(C)o4)cc3)CC2)cc1	G9a block inconclusive (no result: Sfp PPTase inh, FBPA coupling cs)
Cc1cc(C)c(O)c(N)c1	Tau fibril ThT 22µM, Sfp PPTase inh 20µM, G9a block 2.2µM
O=C(Nc1ccc(Cl)c([N+](=O)[O-])c1)c1ccc(NCCCN2CCOCC2)c([N+](=O)[O-])c1	Tau fibril ThT 2.51µM
CCC(C)NC(=O)Cn1c(=O)n(CCCC(=O)NCc2ccc(C)cc2)c(=O)c2ccccc21 (centres undefined)	none (no result: Sfp PPTase inh, FBPA coupling cs)
CC[n+]1c(/C=C/c2ccc(N(C)C)cc2)ccc2ccccc21	G9a block 14.1µM
CC1CN(CCOCCSc2ccccc2)CC(C)O1 (centres undefined)	none
Cn1c(=O)c2c(nc(N/N=C/c3ccc(OC(=O)c4ccco4)cc3)n2Cc2ccc(F)cc2)n(C)c1=O	Tau fibril ThT inconclusive, Sfp PPTase inh inconclusive, Tau fluor cs 7.08µM[quencher]
NC(=O)CC[C@@H]1NC(=O)[C@H](CO)NC(=O)c2cc([N+](=O)[O-])cc(I)c2OCC[C@@H](C(N)=O)NC1=O	G9a block 45µM
Oc1c(Br)cc(Br)cc1/C=N/c1nccs1	G9a block 1.6µM (no result: Tau fibril ThT, Tau FP inhib, Sfp PPTase inh, FBPA coupling cs, Tau fluor cs)
